Drawing on publication PMC12136788, this text covers binding signal for 22 molecules.

Sequences and labels used below:
T1: UNK ZnF1-3 (human, UniProt Q9C0B0 31-174)
T1 sequence: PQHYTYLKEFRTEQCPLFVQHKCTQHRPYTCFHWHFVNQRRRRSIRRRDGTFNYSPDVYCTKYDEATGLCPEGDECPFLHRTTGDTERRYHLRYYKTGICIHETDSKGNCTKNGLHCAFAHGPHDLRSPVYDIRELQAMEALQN

B1: chr14:89338683:89338684:+_ENSG00000165533_ENST00000346301|hu_hu|hu_hu_hu_mus_False|38_98 (ssRNA)
RNA: GGGAGUUCUACAGUCCGACGAUCGUGGUUGUUGUGGACCAGAGCCAGCCUGAAGCAUUGGUGGGCCAAGUUUGUAUCUCCGAUUCCCACAGCUAUGUGUCCCAAGUUGUACCAGACAUCAGCUGCCUCUUCUUCAUUUUCAGCCAACAGAGGAUUGAGCAUCA
B2: chr3:179287964:179287965:+_ENSG00000136518_ENST00000429709|hu_hu|hu_hu_hu_mus_True|68_68 (ssRNA)
RNA: GGGAGUUCUACAGUCCGACGAUCCUUGAGUGGUGAGAUGGCCUCCAUGUUCUCCCUGGGCACGCGGAGAGCAUUAGUGUCUAUGUAGUAGGUGGGCCCGCCCUGCUUGCCUUUGUCACCAUCAAUCUCCAUCAUUGUACUUCCCAACAGAGGAUUGAGCAUCA
B3: chr7:117217587:117217588:+_ENSMUSG00000061079_ENSMUST00000084727|mus_hu|FALSE|FALSE (ssRNA)
RNA: GGGAGUUCUACAGUCCGACGAUCGAUAUAAGCUGUGGUACCAUCUUCCAGCUGAACCGCCUGUAAUGCACUCUGGUCAUAACUAUUACUUUUAGGUAUGGGUACAUGUUGAACAUAGGCCGCAGAACCAUCUUCCAACUGAAUCAACAGAGGAUUGAGCAUCA
B4: chr5:95152273:95152274:-_ENSG00000173221_ENST00000237858|hu_mus|motif|central (ssRNA)
RNA: GGGAGUUCUACAGUCCGACGAUCCAGCCGAGUCAUCAGCUCCCCAGUCUGUUGCAUGGAGAUUAGAUCACUGCAUCCGCCGGUGCAGUCUUUACCUAUGAAGACCCGAGGAACUGUUCUCGCUCCGGUGAGCUGUUGUAAAUACAACAGAGGAUUGAGCAUCA
B5: 12280944_12281064_4437_CDS_ENSMUSG00000032625_ENSMUST00000046121|mouse|control|control (ssRNA)
RNA: GGGAGUUCUACAGUCCGACGAUCGGGCUGGGUGCAGGUUUCCUCCAAAACUAUUUGUUUAUUACCAUCUAUGAUGAGCUCUGUGUUAGCACAGAACUCUUCGUCCACCACUUUGCUGAAAUCCUCAGCUGAGCCAUCACUCACCAACAGAGGAUUGAGCAUCA
B6: chr15:79189586:79189587:+_ENSG00000185787_ENST00000426013|hu_hu|motif|central (ssRNA)
RNA: GGGAGUUCUACAGUCCGACGAUCUGAAAACACUGGCAGCAAUUUUGAAAUGAAAAAAAAAAAGAAAGAAGAAAAAAGGAGCGGUUACCCCCUUUUAUUUUUUCUCUGUUUAAAAUCAAACAGAAAACAAACAUCAAUUGUUAUCAACAGAGGAUUGAGCAUCA
B7: chr7:75956504:75956505:-_ENSG00000170027_ENST00000307630|hu_mus|FALSE|FALSE (ssRNA)
RNA: GGGAGUUCUACAGUCCGACGAUCAUAGAACUGCAUGUCACUAUAGCAACAUCCAAAACAGAUCAAUCUGUUACAAUCACUAUUUGGUAAAGCAAACUUUACCCCUGAAAGGAAAAAAUUAAAUUAAAAAAAAGAAGUUUAAAACAACAGAGGAUUGAGCAUCA
B8: 54532588_54532708_162_CDS_ENSMUSG00000073678_ENSMUST00000097739|mouse|control|control (ssRNA)
RNA: GGGAGUUCUACAGUCCGACGAUCGAAUUUAAAUGUAUCCUUUUUUUUUUCCCCUAAAAAAGGGAUGUAAAAAAUCCAAUAUGAAACAGAAAAAGUACACAUGAAAUACAAAAUACACUGUCUGUUUGGCUCUGGAGCAGUUAGCAACAGAGGAUUGAGCAUCA
B9: 65006457_65008074_834_CDS_ENSMUSG00000029920_ENSMUST00000031984|mouse|control|control (ssRNA)
RNA: GGGAGUUCUACAGUCCGACGAUCUGUUGAUUCAAUCAACUUUAGAAGAUCACUGUCACUUCUUUGUGGAAACAGUUCCUUCAAUGUCUGAAGCUUAGCAUCUUUAAGAUCUUCCAAUUCUGAAAGGUCUUCCAGUUCUGAACUCAACAGAGGAUUGAGCAUCA
B10: chr15:79189586:79189587:+_ENSG00000185787_ENST00000426013|hu_hu|FALSE|FALSE (ssRNA)
RNA: B6 RNA with G82U, G83A
B11: chr9:37780659:37780660:-_ENSG00000107371_ENST00000396521|hu_hu|FALSE|FALSE (ssRNA)
RNA: GGGAGUUCUACAGUCCGACGAUCGGUUCACCUGAAAAAACCCAUAGUUUUUUGCCUCAACUGACCUGUAAAAAAGUCCACCUAUAUCAACUUUCUGCCAAUCUGGAGAAGAUCUGUUUUCUUUGAUCUGACGUCAUGUGUUCACAACAGAGGAUUGAGCAUCA
B12: chr7:75956504:75956505:-_ENSG00000170027_ENST00000307630|hu_mus|motif|central (ssRNA)
RNA: B7 RNA with U80G, A81G
B13: chr1:225611761:225611762:-_ENSG00000143815_ENST00000272163|hu_mus|hu_hu_hu_mus_True|8_98 (ssRNA)
RNA: GGGAGUUCUACAGUCCGACGAUCCCAGGCCAUCGGCCUCUUACCACUUCACCCUCAACAAACUUCCUACUUGGCAUUUUCUAAAAUUAGUCUGGCCGCGCUCCGGCGGGAACUCCAGCCACUCCAGGGAGAAUAGUAGCAGCCCAACAGAGGAUUGAGCAUCA
B14: 35472726_35489589_359_3pUTR_ENSMUSG00000029840_ENSMUST00000031866|mouse|control|control (ssRNA)
RNA: GGGAGUUCUACAGUCCGACGAUCCUGUCCACAAUCUGCAGCAUAAUGAAGAGGCUUCCUUCCACCCUCUAGUGUCCGGUUGACAUCUUCUCCCUUAGCCACAUAGUCCUUCACCUCAUCCAAGUCUCCGUUUUUCAGGGCCCACAACAGAGGAUUGAGCAUCA
B15: chr17:47010600:47010601:-_ENSG00000159210_ENST00000290330|hu_hu|FALSE|FALSE (ssRNA)
RNA: GGGAGUUCUACAGUCCGACGAUCACUGACAGUCACGUAGCCAUUCUCUGCCAGCUGCAGCACCACGGUGUGAUCCAUAUUGAGCUCAGCUGGAACAGACUGAAUGAGGUAAGUGCCGCCCACAGGGAUGAUGCCGAAGCCAGUCAACAGAGGAUUGAGCAUCA
B16: chr2:217001844:217001845:+_ENSG00000079246_ENST00000392132|hu_hu|FALSE|FALSE (ssRNA)
RNA: GGGAGUUCUACAGUCCGACGAUCGCCGACUUGAGGAUUAGCUCUUUUGUCAUAAGCAUAUCGAACUAUGGCCACCAUGUCUAAGUCAUCCAAAGCAUGAAUCAGGGAGGAAAGUGCAACUGCAGCUGCCUCAUCAUCUCUUGCCAACAGAGGAUUGAGCAUCA
B17: chr21:40768814:40768815:+_ENSG00000182093_ENST00000333781|hu_mus|motif|central (ssRNA)
RNA: GGGAGUUCUACAGUCCGACGAUCCUGGCCUUCCCCUCAGCUGAAAGGGUGGAGAACGAUAGCCACAACUUUGUUACAGACGGAAAUCCAACAGGUGAUUCCAAUUCCACCUGCUACUCGAGUAGGAAAGGCUACCAGGCGGUCCAACAGAGGAUUGAGCAUCA
B18: 96412582_96412966_892_CDS_ENSG00000111144_ENST00000228740|human|control|control (ssRNA)
RNA: GGGAGUUCUACAGUCCGACGAUCGCCACCAUAAGGGAAGGAUGGUGGCAGGACCAAUAGGUCAUACUGUCCCCAUACAUACGGUCCUCCCAGAUCUUCUGCUAUUUUAAGCAUAGAUUCAGUCUCAGAAAACUCAUAAGCAGACAACAGAGGAUUGAGCAUCA
B19: 32585910_32588873_1288_CDS_ENSMUSG00000024381_ENSMUST00000025239|mouse|control|control (ssRNA)
RNA: GGGAGUUCUACAGUCCGACGAUCUGAGAAAGGCCCAGGGGCCUCAAACUGGGAGGGGGUGGUCACGCUGAUCUCAGGGACAAAUGCGUCAUCAAAAAGGCUGAGAAUCUGCUCCUGCUUCAUCUCCUUGGAUGGGGUGUGUUUCAACAGAGGAUUGAGCAUCA
B20: chrX:117107323:117107324:-_ENSG00000003096_ENST00000371878|hu_mus|motif|central (ssRNA)
RNA: GGGAGUUCUACAGUCCGACGAUCUUUGAGCUGCAACAGUACAAAUGGGAUAUAAACCUCAGCAUAGCCUUAGGCCACAGCGGAUAGAGAUCAGUGACUAAAUUCAGCAGCCCGCUUUCCUCCUGUGAAAGCUCUGGCCACACACAACAGAGGAUUGAGCAUCA
B21: chr16:18799448:18799449:-_ENSG00000134419_ENST00000563390|perfect_dup|FALSE|FALSE (ssRNA)
RNA: GGGAGUUCUACAGUCCGACGAUCCCUUCCUGUGAGGUUCACAACAAUCUUCCCAGCUCUGUGAUCAUCAAUGAUCUCAAAUUCACCAAUGUAUCCGUGCUUCAUCAUCACGGUUAAGAACCGAACGAUGACUUUAGAACAUGGCAACAGAGGAUUGAGCAUCA
B22: 99623494_99624154_931_CDS_ENSMUSG00000067567_ENSMUST00000087916|mouse|control|control (ssRNA)
RNA: GGGAGUUCUACAGUCCGACGAUCCUGAAUGGGCACAUUGACACUGUAGUACCGUCCUUUCCCCAGGCCAACAUCAGACAUGUCACCUGUUCCUGGGAAAAAUCCUGGGGAGAACUUGUGCAGGGACACAGUCAUAACCUUCGACAACAGAGGAUUGAGCAUCA

Changes are numbered by the printed parent chain. The full ranking holds about 24,000 sequences; the median of “enrichment r” is about 0.99, and the highest 2% start at about 3.7. The full list was thinned out, with the highest values kept by preference.

The target of this assay is T1, UNK ZnF1-3. Briefly: nsRBNS (natural sequence RNA bind-n-seq); RBNS binding buffer (assumed for nsRBNS): 25 mM Tris pH 7.5, 150 mM KCl, 3 mM MgCl2, 0.01% Triton X-100, 500 ug/ml BSA, 20 U/ml SUPERase-In, 4 C; UNK is unkempt and MSI1 is Musashi-1; names of the RNAs are library labels; protein concentration not given here; high values mean tight binding.
The molecule B1 had a binding signal of 0.877 enrichment R.
Under B2 stands 0.757 enrichment R.
Then B3, with 0.834 enrichment R.
Under B4 stands 1.01 enrichment R; under B5, 0.732 enrichment R; under B6, 3.68 enrichment R.
Molecule B7 returned a binding signal of 9.16 enrichment R.
Then B8, with 1.05 enrichment R; and B9, with 0.355 enrichment R; and B10, with 3.39 enrichment R.
Then B11, with 0.913 enrichment R.
Under B12 stands 6.25 enrichment R; under B13, 1.11 enrichment R.
B14 gave a binding signal of 0.866 enrichment R.
In turn, B15 returned a binding signal of 0.843 enrichment R.
Take B16: the binding signal was found to be 1.53 enrichment R.
Under B17 stands 1.05 enrichment R.
Then B18, with 0.524 enrichment R; and B19, with 1.65 enrichment R.
Under B20 stands 1.34 enrichment R; under B21, 0.793 enrichment R; under B22, 0.68 enrichment R.
